According to PubChem BioAssay (Tox21):
Values without a mark were called inactive. The source made the active and inactive calls. Calls follow the shape of the dose curve; as a rule, active = well fitted curve in the direction sought with a large enough effect in the repeat runs; inconclusive = weak or mixed curves; inactive = flat fitted curve, though single readings scatter.

test: qHTS assay to test for compound auto fluorescence at 535 nm (green) in HEK293 cell free culture (AID 720682); details: cell-free medium, green autofluorescence 485/535 nm, active compounds read high; series mostly up to 91.3 µM; activity change: at the top concentration
In short: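 Green-label autofluorescence (485 nm excitation, 535 nm emission) measured on compound added to cell-free culture medium (DMEM, 10% FBS). Output is expressed relative to fluorescein.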
% is scaled to controls: 0 for no effect and ±100 for the full control effect.

Row | SMILES | activity change | outcome
1 | C=CC(=O)OCCCl | 0.0675% [at 95.7 µM] | –
2 | C=CCCC(=O)O | -0.0034% | –
3 | CCC(C(=O)NC(=O)NC(C)=O)c1ccccc1 (stereo not given) | -0.0194% [at 46 µM] | –
4 | CCCCOC(=O)CCC(C)=O | -0.0499% | –
5 | C[N+]12CCC(CC1)C(OC(=O)C(O)(c1ccccc1)c1ccccc1)C2 (stereo not given) | 0.0169% [at 18.6 µM] | –
6 | CCCCCCCCCC[N+](C)(C)[O-] | -0.0019% | –
7 | CC(C)(N)C#N | 0.0399% [at 95.7 µM] | –
8 | Nc1c2c(nc3c1CCC3)CCCC2 | -0.127% [at 46 µM] | –
9 | Cc1ccc(-c2ncc(Cl)cc2-c2ccc(S(C)(=O)=O)cc2)cn1 | 0.0182% [at 46 µM] | –
10 | O=C(O)c1cn(C2CC2)c2cc(N3CCNCC3)c(F)cc2c1=O | 0.0246% [at 18.6 µM] | –
11 | CC1CCC(CO)CC1 (stereo not given) | -0.0531% [at 95.7 µM] | –
12 | FB(F)F | -0.0169% [at 95.7 µM] | –
13 | COc1ccnc(CS(=O)c2nc3cc(OC(F)F)ccc3[nH]2)c1OC (stereo not given) | – | inactive
14 | N[C@H](C(=O)O)[C@@H](O)c1ccc(O)c(O)c1 | -0.0088% [at 46 µM] | –

test: qHTS assay to test for compound auto fluorescence at 590 nm (red) in HEK293 cell free culture (AID 720683); details: cell-free medium autofluorescence, Ex540/Em590 red; series mostly up to 91.3 µM; fluorescence, % of fluorescent control: at the top concentration
In short: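 Tox21 10K library compounds were pinned into cell-free DMEM with 10% FBS and fluorescence was read at excitation 540 nm. Activity is expressed as Rose Bengal sodium equivalency.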

Row | SMILES | fluorescence, % of fluorescent control | outcome
15 | Cc1ncc([C@@H](CCCCCCc2ccc3c(n2)NCCC3)CC(=O)O)cn1 | 0.155% | –
16 | O=C1NC(=O)C2CC=CCC12 (stereo not given) | -0.0981% | –
17 | CCCCc1nc(Cl)c(CO)n1Cc1ccc(-c2ccccc2-c2nn[nH]n2)cc1 | -0.0495% [at 46 µM] | –
18 | Cc1ccccc1N=C(N)N=C(N)N | -0.0859% | –
19 | O=S(=O)(O)c1cccc(S(=O)(=O)O)c1 | 0.0273% | –
20 | C1CCC2(CCCCO2)OC1 | -0.329% | –
21 | COc1c(N2CCNC(C)C2)c(F)cc2c(=O)c(C(=O)O)cn(C3CC3)c12 (stereo not given) | 0.196% [at 46 µM] | –
22 | CC[N+](CC)(CC(=O)Nc1c(C)cccc1C)Cc1ccccc1 (tested in a mixture with another compound) | 0.29% | –
23 | O=C(O)Cc1csc(-c2ccc(Cl)cc2)n1 | 0.182% [at 46 µM] | –
24 | CCCCCCC#CC(=O)OC | 0.157% | –
25 | CCCCN(CCC(=O)OCC)C(C)=O | -0.155% | –
26 | CC(=O)NC(=O)c1ccccc1O | 0.208% [at 46 µM] | –
27 | CC[N+](CC)(CC)CCOc1cccc(OCC[N+](CC)(CC)CC)c1OCC[N+](CC)(CC)CC | -0.0051% [at 46 µM] | –
28 | Cc1nc2ccc(CN(C)c3ccc(C(=O)N[C@@H](CCC(=O)O)C(=O)O)s3)cc2c(=O)[nH]1 | – | inactive
29 | NC(CCC(=O)O)C(=O)O (stereo not given) | 0.233% | –
30 | CCOC(=O)OC(C)OC1=C(C(=O)Nc2ccccn2)N(C)S(=O)(=O)c2ccccc21 (stereo not given) | 0.0005% [at 46 µM] | –
31 | Cc1ncc(COP(=O)(O)O)c(C=O)c1O | 0.166% [at 46 µM] | –
32 | N[C@@H](CCC(=O)O)C(=O)O | – | inactive

Row | SMILES | fluorescence, % of fluorescent control | outcome
33 | CCCC[N+](C)(CCCC)CCCC | 0.0523% | –
34 | CO[C@@]1(NC(=O)C(C(=O)O)c2ccc(O)cc2)C(=O)N2C(C(=O)O)=C(CSc3nnnn3C)CO[C@@H]21 (stereo not given in full) | 0.0003% [at 18.6 µM] | –
35 | C=CC(=O)OCCCl | -0.0801% [at 95.7 µM] | –
36 | CC1=C(C/C=C(\C)CCC[C@H](C)CCC[C@H](C)CCCC(C)C)C(=O)c2ccccc2C1=O | -0.233% [at 46 µM] | –
37 | C=CCCC(=O)O | -0.0159% | –
38 | CCC(C(=O)NC(=O)NC(C)=O)c1ccccc1 (stereo not given) | -0.0348% [at 46 µM] | –
39 | CCCCOC(=O)CCC(C)=O | 0.0242% | –
40 | C[N+]12CCC(CC1)C(OC(=O)C(O)(c1ccccc1)c1ccccc1)C2 (stereo not given) | 0.0635% [at 18.6 µM] | –
41 | CCCCCCCCCC[N+](C)(C)[O-] | -0.216% | –
42 | CC(C)(N)C#N | 0.121% [at 95.7 µM] | –
43 | Nc1c2c(nc3c1CCC3)CCCC2 | 0.36% [at 46 µM] | –
44 | Cc1ccc(-c2ncc(Cl)cc2-c2ccc(S(C)(=O)=O)cc2)cn1 | 0.156% [at 46 µM] | –
45 | O=C(O)c1cn(C2CC2)c2cc(N3CCNCC3)c(F)cc2c1=O | -0.102% [at 18.6 µM] | –
46 | CC1CCC(CO)CC1 (stereo not given) | 0.201% [at 95.7 µM] | –
47 | FB(F)F | 0.0817% [at 95.7 µM] | –
48 | COc1ccnc(CS(=O)c2nc3cc(OC(F)F)ccc3[nH]2)c1OC (stereo not given) | – | inactive
49 | O=S(=O)(O)c1cc(O)c(O)c(S(=O)(=O)O)c1 | -0.126% | –
50 | N[C@H](C(=O)O)[C@@H](O)c1ccc(O)c(O)c1 | -0.0111% [at 46 µM] | –
